The source of these data is PubChem BioAssay (Tox21).

A number with no mark means an inactive call. Calls of active or inactive are those of the source. Unless noted, calls follow the shape of the dose curve; as a rule, active = well fitted curve in the direction sought with a large enough effect in the repeat runs; inconclusive = weak or mixed curves; inactive = no such curve, though single readings can be large; an effect the other way counts as inactive or inconclusive.

The nature of assay [1]: qHTS assay to test for compound auto fluorescence at 535 nm (green) in HEK293 cells (AID 720680). A general note: qHTS replaces the single test concentration by a dilution series.
A short description of assay [2]: qHTS assay to test for compound auto fluorescence at 460 nm (blue) in HEK293 cell free culture (AID 720681). The procedure, abridged: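 Compounds were added to cell-free DMEM with 10% FBS and fluorescence read directly. The blue channel used 405 nm excitation and 460 nm emission, with triamterene as the reference fluorophore.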
The nature of assay [3]: qHTS assay to test for compound auto fluorescence at 535 nm (green) in HEK293 cell free culture (AID 720682). An outline of the steps: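 No cells present: wells hold DMEM supplemented with 10% FBS, into which compound or vehicle is pinned. Green emission is then recorded (485 nm excitation, 535 nm emission) and scaled to fluorescein.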
Assay [4] can be described thus: qHTS assay to test for compound auto fluorescence at 590 nm (red) in HEK293 cell free culture (AID 720683). An outline of the steps: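 Cell-free wells of DMEM with 10% FBS received compound, and intrinsic fluorescence was read at excitation/emission 540/590 nm. Values expressed as equivalence to Rose Bengal sodium.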
Assay [5] can be described thus: qHTS assay to test for compound auto fluorescence at 590 nm (red) in HepG2 cell free culture (AID 720684). An outline of the steps:
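Compounds are added to culture medium (MEM, 10% FBS) lacking cells, then fluorescence is read at excitation 540 nm, emission 590 nm, with Rose Bengal sodium as the equivalency standard.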

A short description of assay [6]: qHTS assay to test for compound auto fluorescence at 535 nm (green) in HepG2 cell free culture (AID 720686).
Assay [7] in a line: qHTS assay to test for compound auto fluorescence at 460 nm (blue) in HepG2 cells (AID 720687). An outline of the steps: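 HepG2 cells in MEM with 10% FBS, attached overnight at 37 C, were exposed to compound or DMSO for 1 hr at 37 C, 5% CO2. Blue fluorescence was read at 405/460 nm, with triamterene as reference fluorophore.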
The nature of assay [8]: qHTS assay to identify small molecule antagonists of the glucocorticoid receptor (GR) signaling pathway - cell viability counter screen (AID 720693). Also: nearly all actives have a fitted effect of over 55% in size. Also: potency is read from the fitted curve at half-maximal effect.
A short description of assay [9]: qHTS assay for identifying genotoxic compounds that show differential cytotoxicity against isogenic chicken DT40 cell lines with known DNA damage response pathways - wild type cell line (AID 743012). Also: nearly all actives have a fitted effect of over 60% in size. Also: potency is read from the fitted curve at half-maximal effect. The procedure, abridged:
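Wild type DT40, 300 cells/well, ~0.5 h settle at 37 C/5% CO2; compounds in DMSO added by pintool; 40 h at 37 C/5% CO2; CellTiter-Glo, 30 min RT; luminescence.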

Assay [10] is described as follows: qHTS assay for identifying genotoxic compounds that show differential cytotoxicity against isogenic chicken DT40 cell lines with known DNA damage response pathways - Rev3 mutant cell line (AID 743014). Also: nearly all actives have a fitted effect of over 55% in size. Also: potency is read from the fitted curve at half-maximal effect.
Assay [11] is described as follows: qHTS assay for identifying genotoxic compounds that show differential cytotoxicity against isogenic chicken DT40 cell lines with known DNA damage response pathways - Rad54/Ku70 mutant cell line (AID 743015). Also: nearly all actives have a fitted effect of over 60% in size. Also: potency is read from the fitted curve at half-maximal effect.
The nature of assay [12]: qHTS assay to identify small molecule antagonists of the androgen receptor (AR) signaling pathway - cell viability counter screen (AID 743033; also: nearly all actives have a fitted effect of over 45% in size; also: potency is read from the fitted curve at half-maximal effect).
A short description of assay [13]: qHTS assay to identify small molecule antagonists of the androgen receptor (AR) signaling pathway using the MDA cell line - cell viability counter screen (AID 743041; also: nearly all actives have a fitted effect of over 45% in size; also: potency is read from the fitted curve at half-maximal effect). An outline of the steps: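 Same-well cytotoxicity was assessed by CellTiter-Fluor in MDA-kb2 AR-luc cells after 16 h of compound treatment under R1881 agonism.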
Assay [14] in a line: qHTS assay to test for compound auto fluorescence at 460 nm (blue) in HepG2 cell free culture (AID 720685). The procedure, abridged:
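Compound (23 nL) or DMSO pinned into cell-free MEM with 10% FBS; blue fluorescence read at 405/460 nm excitation/emission, expressed as auto-fluorescence equivalency to triamterene.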

Assay [15] deals with Glucocorticoid receptor (Homo sapiens) (UniProt P04150). Nature of the assay: qHTS assay to identify small molecule agonists of the glucocorticoid receptor (GR) signaling pathway (AID 720691; active = well fitted activation curve with a large enough effect in the signal ratio in the repeat runs, not every such curve was filed as active; inconclusive = weak or mixed curves, or effect the other way; inactive = no such curve, though single readings can be large or run the other way; the % refers to the signal ratio). Conditions: GR-bla HeLa, beta-lactamase reporter ratio, 18 h; activation: at 62.4 µM (top of the series). An outline of the steps:
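Fluorescence intensity from LiveBLAzer B/G FRET substrate (2 h, room temperature) reports beta-lactamase expression driven by the glucocorticoid response element in GR-bla HeLa cells after 18 h compound exposure at 37 C.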

Assay [16] shares this target. Nature of the assay: qHTS assay to identify small molecule antagonists of the glucocorticoid receptor (GR) signaling pathway (AID 720692; active = well fitted inhibition curve with a large enough effect in the signal ratio in the repeat runs, not every such curve was filed as active; inconclusive = weak or mixed curves, or effect the other way; inactive = no such curve, though single readings can be large or run the other way; the % refers to the signal ratio). An outline of the steps:
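HeLa GR-bla cells; cmpd + dex 5 nM final, 18 h 37 C; LiveBLAzer B/G FRET substrate 2 h RT; fluorescence intensity read. Antagonist mode, qHTS.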

The target of assay [17] is Androgen receptor (Homo sapiens) (UniProt P10275). Kind of assay: qHTS assay to identify small molecule antagonists of the androgen receptor (AR) signaling pathway using the MDA cell line (AID 743042; also: nearly all actives have a fitted effect of over 55% in size). The procedure, abridged: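 MDA-kb2 breast carcinoma cells carrying MMTV-luciferase (AR/GR responsive) were co-treated with compounds and the agonist R1881 for 16 h at 37C. Inhibition read as ONE-Glo luminescence; CellTiter-Fluor fluorescence measured in parallel for cytotoxicity.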

For assay [18] the target is unchanged. Kind of assay: qHTS assay to identify small molecule antagonists of the androgen receptor (AR) signaling pathway (AID 743035; active = well fitted inhibition curve with a large enough effect in the signal ratio in the repeat runs, not every such curve was filed as active; inconclusive = weak or mixed curves, or effect the other way; inactive = no such curve, though single readings can be large or run the other way; the % refers to the signal ratio). The procedure, abridged:
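Fluorescence from a beta-lactamase FRET substrate (LiveBLAzer B/G, 2 h, room temperature) measured inhibition of R1881-stimulated signaling in GeneBLAzer AR-UAS-bla HEK293 cells exposed to compound for 16 h at 37C.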

Assay [19] has the same target. Nature of the assay: qHTS assay to identify small molecule agonists of the androgen receptor (AR) signaling pathway (AID 743036; active = well fitted activation curve with a large enough effect in the signal ratio in the repeat runs, with a control signal flat, not every such curve was filed as active; inconclusive = weak or mixed curves, or effect the other way; inactive = no such curve, though single readings can be large or run the other way; the % refers to the signal ratio). The procedure, abridged:
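Quantitative HTS of the Tox21 10K library in HEK293 cells bearing a stably integrated UAS-controlled beta-lactamase reporter. Compound exposure lasted 16 h at 37C. Reporter activity was detected by FRET substrate fluorescence after 2 h at room temperature.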
% is scaled to controls: 0 for no effect and ±100 for the full control effect.

Sequence of Androgen receptor (Homo sapiens) (P10275 whole entry, looked up): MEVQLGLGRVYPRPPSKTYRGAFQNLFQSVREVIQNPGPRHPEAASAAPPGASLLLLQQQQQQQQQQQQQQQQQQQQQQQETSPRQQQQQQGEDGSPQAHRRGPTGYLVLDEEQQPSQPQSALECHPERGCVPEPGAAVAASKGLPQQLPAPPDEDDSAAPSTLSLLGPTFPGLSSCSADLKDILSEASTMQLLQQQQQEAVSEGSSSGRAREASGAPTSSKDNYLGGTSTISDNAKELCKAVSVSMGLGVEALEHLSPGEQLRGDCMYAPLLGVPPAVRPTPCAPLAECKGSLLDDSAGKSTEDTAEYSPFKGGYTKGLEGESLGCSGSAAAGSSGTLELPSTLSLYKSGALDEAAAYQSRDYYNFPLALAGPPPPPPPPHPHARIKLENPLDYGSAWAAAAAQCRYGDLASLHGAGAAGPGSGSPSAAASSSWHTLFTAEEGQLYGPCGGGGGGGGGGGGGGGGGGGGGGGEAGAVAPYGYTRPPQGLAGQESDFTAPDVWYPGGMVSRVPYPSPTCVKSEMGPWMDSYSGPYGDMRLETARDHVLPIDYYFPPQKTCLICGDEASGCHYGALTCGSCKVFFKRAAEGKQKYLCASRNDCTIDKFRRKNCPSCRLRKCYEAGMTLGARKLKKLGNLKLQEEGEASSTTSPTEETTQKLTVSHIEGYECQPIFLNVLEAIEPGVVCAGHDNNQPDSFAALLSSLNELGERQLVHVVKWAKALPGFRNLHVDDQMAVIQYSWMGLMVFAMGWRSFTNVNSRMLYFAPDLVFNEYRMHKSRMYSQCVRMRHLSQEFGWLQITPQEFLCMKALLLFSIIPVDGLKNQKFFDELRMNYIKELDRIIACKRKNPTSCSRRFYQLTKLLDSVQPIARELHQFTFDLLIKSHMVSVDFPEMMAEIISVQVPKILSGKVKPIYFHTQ
Sequence of Glucocorticoid receptor (Homo sapiens) (P04150 whole entry, looked up): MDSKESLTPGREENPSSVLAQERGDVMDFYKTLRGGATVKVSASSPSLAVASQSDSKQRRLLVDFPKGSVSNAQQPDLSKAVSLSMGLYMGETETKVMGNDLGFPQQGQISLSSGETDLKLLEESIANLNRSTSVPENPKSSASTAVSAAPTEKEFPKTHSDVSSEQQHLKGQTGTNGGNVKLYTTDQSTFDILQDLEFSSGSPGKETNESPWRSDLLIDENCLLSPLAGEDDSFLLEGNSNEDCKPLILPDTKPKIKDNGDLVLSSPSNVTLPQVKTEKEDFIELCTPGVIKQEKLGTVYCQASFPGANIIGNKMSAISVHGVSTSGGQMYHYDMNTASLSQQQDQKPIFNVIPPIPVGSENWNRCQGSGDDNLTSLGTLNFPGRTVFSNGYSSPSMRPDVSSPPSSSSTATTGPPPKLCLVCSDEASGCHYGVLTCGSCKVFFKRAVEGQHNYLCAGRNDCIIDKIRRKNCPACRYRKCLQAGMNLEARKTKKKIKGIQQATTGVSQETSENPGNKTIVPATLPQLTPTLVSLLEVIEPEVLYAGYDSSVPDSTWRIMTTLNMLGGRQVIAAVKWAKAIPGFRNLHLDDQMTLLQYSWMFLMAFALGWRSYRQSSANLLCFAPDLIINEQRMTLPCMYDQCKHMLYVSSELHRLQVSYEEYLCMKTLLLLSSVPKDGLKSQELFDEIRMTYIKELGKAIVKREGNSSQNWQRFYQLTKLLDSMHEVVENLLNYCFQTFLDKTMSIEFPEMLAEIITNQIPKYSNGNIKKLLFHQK

Take `[O]=[Zr]`: the Potency result in assay [1], in [2], in assay [3], in assay [4], in assay [5] and in assay [6] was “inactive” throughout. Further, the Potency entry in assay [7], in assay [8], in [9], in [10], in assay [11] and in assay [12] was “inactive” each time. The Potency result in assay [13] is “inactive”.
Take `O=C(c1ccccc1)c1cc(Cl)ccc1O`: the Potency entry in assay [1], in [2], in [4], in [5], in [14] and in assay [6] was “inactive” in each case. In addition, the Potency result in [7], in assay [15], in [16], in assay [10], in assay [11] and in assay [13] was “inactive” each time.
In the case of `O=C(Nc1ccc(Cl)c(Cl)c1)c1cc(Cl)cc(Cl)c1O`, the Potency entry in [1], in assay [2], in assay [3], in [4], in [5] and in assay [6] was “inactive” throughout. Moreover, the activation in assay [15] was 11.6% [inconclusive] (active). The Potency in assay [9] is 6.11 µM (active); in assay [10], 4.86 µM (active); in assay [11], 4.86 µM (active); in assay [12], 1.95 µM (active); in assay [13], 12.2 µM (active).
On to `O=C(Oc1ccccc1)c1cccc(C(=O)Oc2ccccc2)c1`, for which the Potency entry in assay [1], in assay [2], in [3], in [4], in assay [5] and in [6] was “inactive” in each case. In addition, the Potency result in assay [15], in assay [8], in assay [12], in [13] and in assay [17] was “inactive” throughout. The Potency is 72.3 µM (active) in assay [10] and 67 µM (active) in [11].
As to `CNC(=O)c1cc(Oc2ccc(NC(=O)Nc3ccc(Cl)c(C(F)(F)F)c3)cc2)ccn1`, the Potency entry in [1], in assay [2], in assay [3], in assay [4], in assay [5] and in assay [6] was “inactive” in each case. Besides, in assay [7], the Potency entry was “inactive”. Besides, the Potency is 19 µM (active) in [8]; 5.31 µM (active) in assay [10]; 5.31 µM (active) in assay [11]; 16.9 µM (active) in [12]; 16.8 µM (active) in assay [13].
`CC(C)(C)C1=CC(=O)C=C(C(C)(C)C)C1=O`: the Potency entry in assay [1], in [2], in [3], in [4], in [5] and in assay [6] was “inactive” in each case. The Potency entry in [7], in assay [15], in assay [12] and in assay [13] was “inactive” throughout.
On to `CC(=O)Nc1ccc(O)cc1`, for which the Potency result in [1], in assay [2], in [3], in assay [4], in assay [5] and in [6] was “inactive” in each case. The Potency entry in assay [7], in [8], in assay [9], in assay [10], in assay [11] and in assay [12] was “inactive” each time. For the same compound, the Potency result in [13] is “inactive”.
Turning to `CCOC(=O)COc1ccc(C)cc1`, the Potency entry in assay [1], in [2], in assay [3], in assay [4], in assay [5] and in assay [6] was “inactive” each time. In addition, the Potency entry in [7], in assay [8], in assay [11], in assay [12] and in assay [13] was “inactive” each time.
For `C=C(C)C(=O)OCCC[Si](Cl)(Cl)Cl`, the Potency entry in [1], in [2], in assay [3], in [4], in [5] and in assay [6] was “inactive” throughout. For the same compound, the Potency entry in [7], in [15], in assay [8], in assay [10], in assay [11] and in [12] was “inactive” in each case. Moreover, the Potency result in [13] was “inactive”.
In the case of `CCOC(=O)[C@@](C)(N)Cc1ccc(O)c(O)c1`, the fluorescence, % of fluorescein in [1] is -0.0378% [at 18.6 µM]. The fluorescence, % of fluorescent control in assay [2] is 0.186% [at 18.6 µM]; in assay [4], 0.256% [at 18.6 µM]; in [14] it was 0.193% [at 18.6 µM]; in assay [7] it was 0.0997% [at 18.6 µM]. For the same compound, the fluorescence, % of Rose Bengal in [5] was 0.0263% [at 18.6 µM]. Moreover, in assay [6], the fluorescence, % of fluorescein control was -0.0478% [at 18.6 µM]. For the same compound, the Potency entry in assay [15], in [16], in [8], in [10], in [11] and in assay [13] was “inactive” throughout.
Consider `CC1(C)C(=O)N(Br)C(=O)N1Br`, for which the Potency entry in [1], in [2], in [3], in [4], in assay [5] and in assay [6] was “inactive” each time. Also, the Potency result in assay [7], in assay [15], in assay [16], in assay [8], in assay [12] and in assay [18] was “inactive” each time. Further, the Potency entry in assay [13] and in assay [17] was “inactive” in each case.
`O[C@@H](c1cc(C(F)(F)F)nc2c(C(F)(F)F)cccc12)[C@H]1CCCCN1`: the Potency entry in assay [1], in [2], in assay [3], in assay [4], in assay [5] and in assay [6] was “inactive” each time. Moreover, in [7], the Potency entry is “inactive”. In addition, the Potency in assay [9] was 4.73 µM (active); in assay [10], 4.73 µM (active); in assay [11], 5.31 µM (active); in assay [12], 23.9 µM (active).
As to `CCCCOC(=O)C(C)CC` (configuration not stated), the Potency result in [1], in assay [2], in assay [3], in [4], in assay [5] and in [6] was “inactive” throughout. Further, the Potency entry in assay [7], in assay [15], in assay [8] and in assay [13] was “inactive” throughout. In addition, the Potency in [9] is 12.2 µM (active); in [10] it was 13.7 µM (active); in assay [11], 13.7 µM (active); in [12], 43.6 µM (active).
As for `C=C[C@](C)(O)CC[C@@H]1[C@@]2(C)CCCC(C)(C)[C@@H]2CC[C@@]1(C)O`, the Potency result in assay [1], in assay [2], in [3], in assay [4], in assay [5] and in [6] was “inactive” each time. The Potency entry in assay [7] and in assay [13] was “inactive” each time. The Potency is 24.3 µM (active) in [9], 19.3 µM (active) in [10] and 19.3 µM (active) in assay [11].
For the compound `C=C1C(C)(C)[C@@]2(Cl)C(Cl)[C@]1(Cl)C(Cl)(Cl)C2(Cl)Cl` (some centres not stated), the Potency entry in [1], in [2], in [3], in assay [4], in [5] and in assay [14] was “inactive” in each case. Also, the Potency result in assay [6], in [13] and in [17] was “inactive” throughout. Also, the Potency in [9] was 47.7 µM (active); in [10], 6.73 µM (active); in assay [11], 23.9 µM (active). Also, the compound was called inactive in assay [19].
Turning to `O=C(O)CCn1c2c(c3ccccc31)C[C@H](NS(=O)(=O)c1ccc(F)cc1)CC2`, the Potency entry in [1], in assay [2], in assay [3], in assay [4], in [5] and in assay [6] was “inactive” throughout. The Potency entry in [7], in assay [8], in assay [10], in assay [11], in assay [12] and in assay [13] was “inactive” throughout.
